Assay results published in PubChem BioAssay (NCI).
Compounds without any hit were thinned out: in the full panel of roughly 83,000, 20% have a hit.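 Method: cells in 96-well plates; compound added at one concentration; 48 h incubation; percent growth measured; values under 10 scored active.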 Unmarked numbers belong to inactive results. Calls of active or inactive are those of the source.

What was measured:
Test in all cases: NCI-60 one-dose screen, 48 h (100 = growth as untreated, 0 = no growth, -100 = all killed)
NCI-H226 lung = details: 10 µM
HOP-62 NSCLC = details: 10 µM
NCI-H460 lung = details: 10 µM
A549/ATCC NSCLC = details: 10 µM
COLO 205 colon = details: 10 µM
DU-145 prostate = details: 10 µM
K-562 leukemia = details: 10 µM
SF-539 CNS = details: 10 µM
HCT-15 colon = details: 10 µM
HT29 colon = details: 10 µM
SNB-75 CNS = details: 10 µM
SNB-19 CNS = details: 10 µM
U251 CNS = details: 10 µM
PC-3 prostate = details: 10 µM
LOX IMVI melanoma = details: 10 µM
MOLT-4 leukemia = details: 10 µM
SR leukemia = details: 10 µM
RPMI-8226 leukemia = details: 10 µM
SK-OV-3 ovarian = details: 10 µM
MDA-MB-468 breast = details: 10 µM unless noted

Structure (SMILES)	growth (NCI-H226 lung)	growth (HOP-62 NSCLC)	growth (NCI-H460 lung)	growth (A549/ATCC NSCLC) [%]	growth (COLO 205 colon)	growth (DU-145 prostate) [%]	growth (K-562 leukemia)	growth (SF-539 CNS)	growth (HCT-15 colon)	growth (HT29 colon)	growth (SNB-75 CNS) [%]	growth (SNB-19 CNS) [%]	growth (U251 CNS)	growth (PC-3 prostate)	growth (LOX IMVI melanoma)	growth (MOLT-4 leukemia)	growth (SR leukemia)	growth (RPMI-8226 leukemia)	growth (SK-OV-3 ovarian) [%]	growth (MDA-MB-468 breast)
COc1ccc(C(=O)COc2ccc(NC(=O)Nc3ccc(Cl)c(C(F)(F)F)c3)cc2)cc1	4.95% (active)	42.8%	25.5%	18.5	7.1% (active)	47.3	37.5%	33.7%	8.56% (active)	21.1%	33	21.9	24.3%	8.96% (active)	-60.5% (active)	15.6%	7.72% (active)	19.1%	41.8	-15.1% (active)
COc1ccc2[nH]cc(-c3nc(N)nnc3-c3cn(C)c4ncc(Br)cc34)c2c1	8.48% (active)	26.5%	1.08% (active)	17.7	-73.9% (active)	11.1	3% (active)	-3.25% (active)	12.3%	-27.1% (active)	23.4	30	5.39% (active)	10.5%	20%	2.27% (active)	3% (active)	-16% (active)	10.7	-8.06% (active)
O=C(CSc1nc2ccccc2c(=O)n1-c1ccc(Cl)cc1)Nc1ccc(-c2nc3ccc([N+](=O)[O-])cc3[nH]2)cc1	0.985% (active)	0.0608% (active)	21.1%	50.2	11%	44.2	28.9%	28.6%	56.3%	36.4%	34.4	48.7	20.6%	-14.9% (active)	-30% (active)	39.5%	38.2%	53%	40.2	-35.6% (active)
